39 compounds from PubChem BioAssay (NCI) can be followed below.

The panel holds about 83,000 compounds, 20% with a hit somewhere; the sample as a whole holds those more often.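 Cells were grown in 96-well plates and exposed to the test compound at a single concentration for 48 hours; results are reported as percent growth, with values below 10 considered active.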 A number with no mark means an inactive call. Activity calls are given as the source filed them.

In the first test the test system is MOLT-4 leukemia. In words: NCI-60 one-dose screen, 48 h (100 = growth as untreated, 0 = no growth, -100 = all killed). The note with it: 10 µM unless noted.
As for `COc1ccc(NC(=O)c2sc3c(=O)[nH]c(C(F)(F)F)nc3c2C)cc1`, the growth is 89.7%.

In the case of `O=C(Nc1cccc(Cl)c1)Nc1ccccc1Cl`, the growth was 75%.

For the compound `NC(=O)N/N=C\c1ccc([N+](=O)[O-])o1`, the growth was 103%.

For `CCN(CC)Cc1cc(Nc2ccnc3ccc(OC)cc23)ccc1O`, the growth is 29.7%.

Turning to `CC(C)(C)c1nn(-c2ccccc2)c2c1C(=O)CSC(c1ccc3c(c1)OCO3)N2` (stereo not drawn), the growth was 86%.

Take `CN(C)N1C(=O)c2c(Cl)c(Cl)c(Cl)c(Cl)c2C1=O`: the growth is 88.3%.

Consider `O=c1c2cc(Cl)ccc2oc2ccc(OCCCCCN3CCCCC3)cc12`, for which the growth was 25.2%.

Take `C=CCOc1ccc2c(C)cc(=O)oc2c1`: the growth was 107%.

Turning to `O=C(CSc1nc2c(n1Nc1ccccc1)-c1ccccc1SC2)Nc1nccs1`, the growth is 82.5%.

For `CCNC(=O)c1ccc2c(c1)nc(-c1ccc(Cl)cc1)n2-c1cc(C(C)(C)C)[nH]n1`, the growth is 20.9%.

In the case of `CC(C)CC1NC(=O)C(CC(C)C)N(CO)C1=O` (stereo not drawn), the growth was 92.7%.

`CCn1c(=O)c(C(=O)NCCCO)c(O)c2ccccc21`: the growth was 100%.

Turning to `COc1cc(NCC(O)CN(CC(C)C)CC(C)C)c2ncccc2c1` (stereo not drawn), the growth was 74.9%.

`CC(=O)Nc1ccc(/C=N/N2CCCCCC2)cc1`: the growth was 102%.

`O=c1oc2ccccc2cc1-c1cc(-c2ccc(-c3cc(-c4cc5ccccc5oc4=O)nc(-c4cc5ccccc5oc4=O)c3)cc2)cc(-c2cc3ccccc3oc2=O)n1`: the growth was 86.8%.

Consider `CCN(CC)c1ccc(/C=N/N=C(N)N)cc1`, for which the growth is 49.1%.

Take `Cc1ccc(C)c2c1SC1=NNC(Oc3ccc(Cl)cc3)=C(C#N)C(=N)N12`: the growth was 85.2%.

As for `CCOC(=O)C(Cc1ccccc1)n1c(O)c(/C=N/c2ncc(Cc3ccc(Cl)cc3Cl)s2)sc1=S` (stereo not drawn), the growth was -7.05% (active).

With `COc1ccc(-c2cnc(-c3ccncc3-c3cccc(OC)c3)o2)cc1`, the growth was 11.5%.

On to `Cc1ccc(OC2=C(C#N)C(=N)N3C(=NN2)Sc2c(C)ccc(C)c23)cc1`, for which the growth is 89.1%.

For `O=C(Nc1ccncc1)C(=O)c1cn(S(=O)(=O)c2cccc(Cl)c2F)c2ccccc12`, the growth is 60.2%.

For the compound `CN1C(=O)NC(Cc2c[nH]c3c(Cl)cccc23)C1=O` (stereo not drawn), the growth is 111%.

Turning to `COc1ccc(C(=O)OC2C(OC3C(O)COC(O[C@H]4C[C@H]5[C@@H]6CC=C7C[C@@H](O)CC[C@]7(C)[C@H]6CC[C@]5(C)[C@H]4[C@H](C)C(=O)CCC(C)C)C3OC(C)=O)OCC(O)C2O)cc1` (stereo partly drawn), the growth is -42.4% (active).

`C[C@@H]1N=C(c2ccc3ccccc3c2)Nc2nc3ccccn3c2C1=O`: the growth is 34.5%.

In the case of `O=[N+]([O-])c1ccc(N=Nc2c(NNc3ccc([N+](=O)[O-])cn3)cc(S(=O)(=O)O)c3ccccc23)nc1`, the growth was 70.9%.

As for `CS(=O)(=O)c1ccc(C(=O)N/N=C/c2ccccc2Cl)cc1`, the growth was 67.7%.

Turning to `CC1=C(O)C(=O)CC1`, the growth was 108%.

Regarding `O=C(N/N=C/c1ccc([N+](=O)[O-])cc1)c1ccccc1Nc1ccnc(C(F)(F)F)c1`, the growth is 86.3%.

`Cc1ccc(C(CN(C)C)C(=O)c2ccccc2)cc1` (stereo not drawn): the growth is -9.61% (active).

With `CN1CCC2(CC1)N=C(SCC(=O)Nc1cnc3ccccc3c1)C(c1ccc(Br)cc1)=N2`, the growth is 1.51% (active).

In the case of `Nc1c(C(=O)C[C@@H](N)CO)ccc2c1C(=O)CCO2`, the growth was 33.4%.

Turning to `Cc1ccncc1NC=O`, the growth is 108%.

For `Cc1c2c(cc3c1[nH]c1ccccc13)C=NCC2`, the growth was 83.3%.

With `O=S1(=O)NCCCN1CCNc1nccc(-c2c(-c3cccc(O)c3)nc3sccn23)n1`, the growth is 65.2%.

Turning to `CCc1c(C)c2ccc(O)c(-c3cc(-c4ccccc4)c(C#N)c(=O)[nH]3)c2oc1=O`, the growth is 98.3%.

For the compound `COc1ccc2nc3cc(Cl)ccc3c(NC(=O)CSc3ccc(Cl)cc3)c2c1`, the growth is -52% (active).

As for `C=CC(=O)N1CN(C(=O)C=C)CN(C(=O)C=C)C1`, the growth was 23.4%.

Consider `CCCC(CCC)(C(N)=O)C(=O)O`, for which the growth was 113%.

On to `C=CCCCCOc1cccc(/C=C2\N=C3SCCCN3C2=O)c1`, for which the growth is 96.9%.

A further test relates to SR leukemia. Described as above. The following applies: 10 µM unless noted.
For `COc1ccc(NC(=O)c2sc3c(=O)[nH]c(C(F)(F)F)nc3c2C)cc1`, the growth is 106%.

Consider `O=C(Nc1cccc(Cl)c1)Nc1ccccc1Cl`, for which the growth was 82.1%.

As to `NC(=O)N/N=C\c1ccc([N+](=O)[O-])o1`, the growth is 96.1%.

On to `CCN(CC)Cc1cc(Nc2ccnc3ccc(OC)cc23)ccc1O`, for which the growth is 7.65% (active).

With `CC(C)(C)c1nn(-c2ccccc2)c2c1C(=O)CSC(c1ccc3c(c1)OCO3)N2` (stereo not drawn), the growth is 78.8%.

In the case of `CN(C)N1C(=O)c2c(Cl)c(Cl)c(Cl)c(Cl)c2C1=O`, the growth is 87.5%.

On to `O=c1c2cc(Cl)ccc2oc2ccc(OCCCCCN3CCCCC3)cc12`, for which the growth is 7.54% (active).

For the compound `C=CCOc1ccc2c(C)cc(=O)oc2c1`, the growth was 128%.

As for `O=C(CSc1nc2c(n1Nc1ccccc1)-c1ccccc1SC2)Nc1nccs1`, the growth is 82.7%.

Consider `CCNC(=O)c1ccc2c(c1)nc(-c1ccc(Cl)cc1)n2-c1cc(C(C)(C)C)[nH]n1`, for which the growth was -11.8% (active).

For `CC(C)CC1NC(=O)C(CC(C)C)N(CO)C1=O` (stereo not drawn), the growth was 96.4%.

In the case of `CCn1c(=O)c(C(=O)NCCCO)c(O)c2ccccc21`, the growth is 105%.

`COc1cc(NCC(O)CN(CC(C)C)CC(C)C)c2ncccc2c1` (stereo not drawn): the growth is 50.6%.

Regarding `CC(=O)Nc1ccc(/C=N/N2CCCCCC2)cc1`, the growth is 96.2%.

As for `O=c1oc2ccccc2cc1-c1cc(-c2ccc(-c3cc(-c4cc5ccccc5oc4=O)nc(-c4cc5ccccc5oc4=O)c3)cc2)cc(-c2cc3ccccc3oc2=O)n1`, the growth is 93.7%.

Consider `CCN(CC)c1ccc(/C=N/N=C(N)N)cc1`, for which the growth was 27.6%.

Regarding `Cc1ccc(C)c2c1SC1=NNC(Oc3ccc(Cl)cc3)=C(C#N)C(=N)N12`, the growth was 113%.

Turning to `CCOC(=O)C(Cc1ccccc1)n1c(O)c(/C=N/c2ncc(Cc3ccc(Cl)cc3Cl)s2)sc1=S` (stereo not drawn), the growth was 27.8%.

`COc1ccc(-c2cnc(-c3ccncc3-c3cccc(OC)c3)o2)cc1`: the growth is 10.2%.

Turning to `Cc1ccc(OC2=C(C#N)C(=N)N3C(=NN2)Sc2c(C)ccc(C)c23)cc1`, the growth was 98.2%.

With `O=C(Nc1ccncc1)C(=O)c1cn(S(=O)(=O)c2cccc(Cl)c2F)c2ccccc12`, the growth is 20%.

`CN1C(=O)NC(Cc2c[nH]c3c(Cl)cccc23)C1=O` (stereo not drawn): the growth is 101%.

Consider `COc1ccc(C(=O)OC2C(OC3C(O)COC(O[C@H]4C[C@H]5[C@@H]6CC=C7C[C@@H](O)CC[C@]7(C)[C@H]6CC[C@]5(C)[C@H]4[C@H](C)C(=O)CCC(C)C)C3OC(C)=O)OCC(O)C2O)cc1` (stereo partly drawn), for which the growth is -8.55% (active).

As for `C[C@@H]1N=C(c2ccc3ccccc3c2)Nc2nc3ccccn3c2C1=O`, the growth was 30.5%.

As for `O=[N+]([O-])c1ccc(N=Nc2c(NNc3ccc([N+](=O)[O-])cn3)cc(S(=O)(=O)O)c3ccccc23)nc1`, the growth was 47.2%.

In the case of `CS(=O)(=O)c1ccc(C(=O)N/N=C/c2ccccc2Cl)cc1`, the growth was 92.5%.

For the compound `CC1=C(O)C(=O)CC1`, the growth is 78.4%.

As for `O=C(N/N=C/c1ccc([N+](=O)[O-])cc1)c1ccccc1Nc1ccnc(C(F)(F)F)c1`, the growth is 99.6%.

As to `Cc1ccc(C(CN(C)C)C(=O)c2ccccc2)cc1` (stereo not drawn), the growth is -29.2% (active).

In the case of `CN1CCC2(CC1)N=C(SCC(=O)Nc1cnc3ccccc3c1)C(c1ccc(Br)cc1)=N2`, the growth was -27% (active).

On to `Nc1c(C(=O)C[C@@H](N)CO)ccc2c1C(=O)CCO2`, for which the growth is 30.7%.

Take `Cc1ccncc1NC=O`: the growth was 93.8%.

For `Cc1c2c(cc3c1[nH]c1ccccc13)C=NCC2`, the growth was 64.1%.

`O=S1(=O)NCCCN1CCNc1nccc(-c2c(-c3cccc(O)c3)nc3sccn23)n1`: the growth was 23.2%.

`CCc1c(C)c2ccc(O)c(-c3cc(-c4ccccc4)c(C#N)c(=O)[nH]3)c2oc1=O`: the growth is 95.5%.

Regarding `COc1ccc2nc3cc(Cl)ccc3c(NC(=O)CSc3ccc(Cl)cc3)c2c1`, the growth was -10.1% (active).

In the case of `C=CC(=O)N1CN(C(=O)C=C)CN(C(=O)C=C)C1`, the growth is 25.3%.

On to `CCCC(CCC)(C(N)=O)C(=O)O`, for which the growth was 111%.

For the compound `C=CCCCCOc1cccc(/C=C2\N=C3SCCCN3C2=O)c1`, the growth is 125%.
